Here are results for 15 compounds from PubChem BioAssay (NCATS).

Unmarked numbers belong to inactive results. Inconclusive results are not listed. Active and inactive are the calls of the source. Unless noted, calls follow the shape of the dose curve; as a rule, active = well fitted curve in either direction with a large enough effect (not every such curve was filed as active); inconclusive = small, poorly fitted or top-dose-only effect, or another doubt; inactive = flat fitted curve, though single readings scatter. Where only a bound is given, the exact number is not on record here.

The target of experiment [1] is Lysosomal acid glucosylceramidase (Homo sapiens) (UniProt P04062). Put plainly: Glucocerebrosidase-p2 (AID 348; in the data active = potency below about 10 µM; also: potency is read from the fitted curve at half-maximal effect). Conditions: purified GBA, blue fluorogenic substrate, 40 min. The gist of the method:
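Normal human glucocerebrosidase (0.2 nM) with blue fluorogenic substrate (80 uM final) in citrate/phosphate pH 5.9 with 10mM sodium taurocholate, 0.01% tween-20; 40 min RT, NaOH/glycine stop; fluorescence Ex 365/Em 440; AC50 from a titration from 0.6 nM upwards.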

Experiment [2] can be described thus: AP1 Signaling Pathway (AID 357).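 Also: ME-180 reporter cells stimulated with EGF at its EC50 level; % is scaled to controls: 0 for no effect and ±100 for the full control effect.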 The following applies: ME-180 AP-1-bla reporter, EGF-induced, beta-lactamase ratio, 5 h; at 7.69 µM (top of the series) unless noted. The gist of the method:
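Modulation of EGF-driven AP-1 transcription was assessed with a beta-lactamase reporter in ME-180 cells. Compound and EC50 EGF were co-incubated 5 hours at 37 °C before 2.5-hour CCF4 loading at room temperature and dual-emission reading.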

For experiment [3], the target named is Cytochrome P450 1A2 (Homo sapiens) (UniProt P05177). Nature of the experiment: p450-cyp1a2 (AID 410; calls by dose curve; also: potency is read from the fitted curve at half-maximal effect;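 as to activity change, negative = inhibition: -100% = full effect of reference inhibitor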). The following applies: recombinant CYP1A2, luciferin-ME demethylation, luminescence; series mostly up to 11.4 µM. The method, boiled down: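 Read-out is luminescence from luciferin produced by CYP1A2 demethylation of Luciferin-ME (100uM, at Km). Detection reagent stopped the 60 min NADPH-dependent reaction; signals were normalized to 57 uM furafylline.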

Experiment [4] is described as follows: NFAT Signaling Pathway (AID 444).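 Also: carbachol stimulus at about its EC50 of 1 µM final; % is scaled to controls: 0 for no effect and ±100 for the full control effect.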 Conditions: Jurkat NFAT-bla M1, carbachol, beta-lactamase ratio, 5 h; at 7.69 µM (top of the series) unless noted. The gist of the method: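 Jurkat cells carrying an NFAT-driven β-lactamase reporter and co-transfected muscarinic M1 receptor were treated with compound plus carbachol (1 uM final, an EC50 level) for 5 h at 37 °C. CCF4 loading followed for 1 h at RT; 460/530 nm ratio gave %activity.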

Experiment [5] in a line: Stat Signaling Pathway (AID 446).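 Also: ME-180 cervical cancer cells given 40 pM IL-6 alongside compound; SIE-controlled beta-lactamase reporter measured as 460/530 nm FRET emission ratio; % is scaled to controls: 0 for no effect and ±100 for the full control effect.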 The following applies: ME-180 SIE beta-lactamase reporter, IL-6 stimulated, 5 h; at 7.69 µM (top of the series) unless noted. The gist of the method: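 Emission at 460 and 530 nm (excitation 405 nm) reports SIE-controlled beta-lactamase in ME-180 cells. Cells received compound with 40 pM IL-6 for 5 hrs at 37 C; data scaled between 300 pM IL-6 and 125 nM JAK-inhibitor controls.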

The target of experiment [6] is Glucocorticoid receptor (Homo sapiens) (UniProt P04150). Nature of the experiment: GR-GFP Redistribution (AID 450;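 active = compounds whose dose series gives a full or clear partial fitted curve of increased nuclear translocation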; also: potency is read from the fitted curve at half-maximal effect). The following applies: U2OS GR-GFP nuclear translocation, laser cytometry, 2 h.
The target is the same in experiment [7]. Nature of the experiment: GR-EFC Redistribution (AID 451; calls by dose curve; also: potency is read from the fitted curve at half-maximal effect). The following applies: CHO-K1 GR-EFC translocation, beta-gal luminescence, 2 h. The gist of the method: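 CHO-K1 cells stably expressing nuclear-localized β-gal enzyme acceptor and GR fused C-terminally to the enzyme donor fragment; ligand-driven nuclear translocation restores β-gal by complementation. Compounds titrated up to 46 uM final, 2 h at 37 °C; luminescence read.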

In experiment [8] the target is Mitogen-activated protein kinase 10 (Mus musculus) (UniProt Q61831). Nature of the experiment: JNK3 AlphaScreen Assay (AID 530).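 Also: kinase came from lysate of stimulated human HepG2 cells; % is scaled to controls: 0 for no effect and ±100 for the full control effect.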 The following applies: JNK3 lysate, c-Jun phosphorylation; series mostly up to 11.4 µM. The gist of the method: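 Biotinylated GST-cJun(1-79) served as substrate for JNK3 in HepG2 lysates stimulated with IL-1beta and TNF-alpha. ATP was 10 uM final, pH 7.6. Ser73 phosphorylation was quantified by AlphaScreen (680 nm excitation).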
Background: Alpha assays give light when donor and acceptor beads are brought close together.

For experiment [9], the target named is 3',5'-cyclic-AMP phosphodiesterase 4B (Homo sapiens) (UniProt Q07343). Nature of the experiment: qHTS Assay for Inhibitors of PDE-IV (AID 607; active = well fitted activation curve with a large enough effect in the main read-out, with a control signal flat, not every such curve was filed as active; also: % of control where 0% means no effect). Conditions: HEK293 ACTOne CNG channel cells, membrane potential fluorescence; series mostly up to 22.9 µM. The gist of the method:
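The readout is membrane depolarisation from a cAMP-sensing CNG channel, detected with a potential dye at ex 535/em 590. Cells were HEK293-derived (endogenous PDE-IV) at 1000 cells/well, titrated up to 22.9 uM final.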
For orientation: qHTS replaces the single test concentration by a dilution series.

The target of experiment [10] is Cytochrome P450 2D6 (Homo sapiens) (UniProt P10635). Put plainly: qHTS Assay for Inhibitors and Substrates of Cytochrome P450 2D6 (AID 891; active = well fitted inhibition curve with a large enough effect; also: nearly all actives have a fitted effect of over 60% in size; also: potency is read from the fitted curve at half-maximal effect). Conditions: recombinant CYP2D6, luciferin-ME EGE luminescence; series mostly up to 11.4 µM. The method, boiled down: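 Luminescent read-out of luciferin formed by 5 nM human CYP2D6 demethylating 30 uM Luciferin-ME EGE (Km level) over 60 min at room temperature after NADPH regeneration addition. Data normalized to full inhibition by 1.43 uM quinidine.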

The target of experiment [11] is Cytochrome P450 2C19 (Homo sapiens) (UniProt P33261). Nature of the experiment: qHTS Assay for Inhibitors and Substrates of Cytochrome P450 2C19 (AID 899; active = well fitted inhibition curve with a large enough effect; also: nearly all actives have a fitted effect of over 60% in size; also: potency is read from the fitted curve at half-maximal effect). The following applies: recombinant CYP2C19, luciferin-H EGE luminescence; series mostly up to 11.4 µM. The method, boiled down:
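In 50mM KPO4, the reaction held 5nM enzyme and KM-level (10uM) Luciferin-H EGE; it ran 60 min at 37C after NADPH regeneration and a 10 min compound preincubation. Luminescence values were scaled to 57uM ketoconazole as complete inhibition.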

Experiment [12] is described as follows: qHTS Assay for Identification of Small Molecule Agonists for Hypoxia Response Element Signaling Pathway (AID 914; active = well fitted activation curve with a large enough effect in the signal ratio, with a control signal flat, not every such curve was filed as active; the % refers to the signal ratio; also: % of control where 0% means no effect). The following applies: ME-180 (cervical carcinoma) HRE-bla reporter, beta-lactamase ratio, CoCl2, 17 h; activation: stronger effect = higher value. The method, boiled down: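 Compounds in a titration series were added to ME-180 reporter cells alongside an EC50 level of CoCl2. After 17 hours, beta-lactamase activity was read as the 460nm/530nm emission ratio of CCF4, giving AC50 values.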

Cytochrome P450 2C19 (Homo sapiens), sequence (P33261 whole entry, looked up): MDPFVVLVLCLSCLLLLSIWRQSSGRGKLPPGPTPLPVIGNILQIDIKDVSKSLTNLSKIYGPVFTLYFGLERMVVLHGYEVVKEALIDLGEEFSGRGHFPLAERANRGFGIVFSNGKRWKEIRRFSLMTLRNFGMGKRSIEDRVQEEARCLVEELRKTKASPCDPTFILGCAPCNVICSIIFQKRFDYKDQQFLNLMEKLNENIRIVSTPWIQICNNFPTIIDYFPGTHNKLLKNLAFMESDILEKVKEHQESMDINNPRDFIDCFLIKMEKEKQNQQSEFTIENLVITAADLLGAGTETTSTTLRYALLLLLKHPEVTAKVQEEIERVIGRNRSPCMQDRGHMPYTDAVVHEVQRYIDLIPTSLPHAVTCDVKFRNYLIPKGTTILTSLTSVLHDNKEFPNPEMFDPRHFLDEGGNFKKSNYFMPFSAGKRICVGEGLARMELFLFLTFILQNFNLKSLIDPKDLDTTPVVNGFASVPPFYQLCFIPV
Cytochrome P450 1A2 (Homo sapiens), sequence (P05177 whole entry, looked up): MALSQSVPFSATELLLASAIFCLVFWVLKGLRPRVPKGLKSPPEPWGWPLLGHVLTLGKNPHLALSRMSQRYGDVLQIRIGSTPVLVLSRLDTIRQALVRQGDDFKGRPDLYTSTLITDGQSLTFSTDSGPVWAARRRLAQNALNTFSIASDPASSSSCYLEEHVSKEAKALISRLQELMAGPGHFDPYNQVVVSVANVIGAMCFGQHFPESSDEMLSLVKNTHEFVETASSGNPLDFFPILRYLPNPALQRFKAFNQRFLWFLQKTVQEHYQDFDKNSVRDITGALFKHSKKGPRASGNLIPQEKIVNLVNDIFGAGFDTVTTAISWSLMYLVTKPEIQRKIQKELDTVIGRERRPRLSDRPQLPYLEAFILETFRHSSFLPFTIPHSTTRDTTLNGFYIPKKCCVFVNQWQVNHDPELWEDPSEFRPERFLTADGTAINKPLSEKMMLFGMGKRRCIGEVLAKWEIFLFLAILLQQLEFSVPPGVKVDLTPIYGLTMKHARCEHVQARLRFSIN
Lysosomal acid glucosylceramidase (Homo sapiens), sequence (P04062 whole entry, looked up): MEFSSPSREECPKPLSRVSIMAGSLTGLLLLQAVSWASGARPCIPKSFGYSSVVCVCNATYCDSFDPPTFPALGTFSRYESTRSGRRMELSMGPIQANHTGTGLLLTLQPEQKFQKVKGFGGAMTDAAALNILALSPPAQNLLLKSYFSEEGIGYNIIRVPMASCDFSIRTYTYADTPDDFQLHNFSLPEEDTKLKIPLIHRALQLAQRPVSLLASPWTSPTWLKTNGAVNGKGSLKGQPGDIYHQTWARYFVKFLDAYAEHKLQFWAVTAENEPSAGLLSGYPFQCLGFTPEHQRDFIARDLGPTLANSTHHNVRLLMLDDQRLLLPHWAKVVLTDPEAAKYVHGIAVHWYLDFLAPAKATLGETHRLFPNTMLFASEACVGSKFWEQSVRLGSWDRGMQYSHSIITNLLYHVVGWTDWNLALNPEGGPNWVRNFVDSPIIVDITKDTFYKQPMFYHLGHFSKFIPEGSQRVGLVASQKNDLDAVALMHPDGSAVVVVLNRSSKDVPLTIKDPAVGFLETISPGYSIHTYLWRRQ
3',5'-cyclic-AMP phosphodiesterase 4B (Homo sapiens), sequence (Q07343 whole entry, looked up): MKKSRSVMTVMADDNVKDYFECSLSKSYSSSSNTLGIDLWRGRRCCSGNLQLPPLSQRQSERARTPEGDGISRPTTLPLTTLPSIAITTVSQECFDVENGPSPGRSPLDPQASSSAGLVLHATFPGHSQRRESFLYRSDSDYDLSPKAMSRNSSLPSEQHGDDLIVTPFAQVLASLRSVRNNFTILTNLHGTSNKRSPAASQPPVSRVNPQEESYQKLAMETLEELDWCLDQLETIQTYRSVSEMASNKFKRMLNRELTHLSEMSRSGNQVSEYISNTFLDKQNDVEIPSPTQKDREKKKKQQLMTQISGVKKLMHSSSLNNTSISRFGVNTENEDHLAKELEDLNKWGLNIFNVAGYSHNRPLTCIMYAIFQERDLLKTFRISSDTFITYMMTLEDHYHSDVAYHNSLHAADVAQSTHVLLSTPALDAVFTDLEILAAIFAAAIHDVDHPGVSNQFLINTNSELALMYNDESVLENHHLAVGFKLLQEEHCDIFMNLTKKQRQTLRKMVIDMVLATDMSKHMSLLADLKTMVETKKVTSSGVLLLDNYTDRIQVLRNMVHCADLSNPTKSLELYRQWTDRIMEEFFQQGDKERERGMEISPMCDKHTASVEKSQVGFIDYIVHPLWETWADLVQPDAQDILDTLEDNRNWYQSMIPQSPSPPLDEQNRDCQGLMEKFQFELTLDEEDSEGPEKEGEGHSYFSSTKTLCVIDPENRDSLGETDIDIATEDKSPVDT
Cytochrome P450 2D6 (Homo sapiens), sequence (P10635 whole entry, looked up): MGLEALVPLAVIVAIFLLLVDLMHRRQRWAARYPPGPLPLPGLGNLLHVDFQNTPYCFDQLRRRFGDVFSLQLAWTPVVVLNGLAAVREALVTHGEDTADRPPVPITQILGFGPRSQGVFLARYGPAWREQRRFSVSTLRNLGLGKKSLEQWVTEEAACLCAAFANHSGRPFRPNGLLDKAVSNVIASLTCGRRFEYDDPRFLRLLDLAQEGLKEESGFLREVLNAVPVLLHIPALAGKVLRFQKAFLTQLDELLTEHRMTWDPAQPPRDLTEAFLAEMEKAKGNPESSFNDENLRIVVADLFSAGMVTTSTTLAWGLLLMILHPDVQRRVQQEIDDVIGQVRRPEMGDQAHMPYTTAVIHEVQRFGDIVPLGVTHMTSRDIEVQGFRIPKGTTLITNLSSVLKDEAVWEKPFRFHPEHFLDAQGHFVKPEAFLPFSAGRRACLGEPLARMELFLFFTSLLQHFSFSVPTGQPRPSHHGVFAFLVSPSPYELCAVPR
Glucocorticoid receptor (Homo sapiens), sequence (P04150 whole entry, looked up, the tested form may be a part): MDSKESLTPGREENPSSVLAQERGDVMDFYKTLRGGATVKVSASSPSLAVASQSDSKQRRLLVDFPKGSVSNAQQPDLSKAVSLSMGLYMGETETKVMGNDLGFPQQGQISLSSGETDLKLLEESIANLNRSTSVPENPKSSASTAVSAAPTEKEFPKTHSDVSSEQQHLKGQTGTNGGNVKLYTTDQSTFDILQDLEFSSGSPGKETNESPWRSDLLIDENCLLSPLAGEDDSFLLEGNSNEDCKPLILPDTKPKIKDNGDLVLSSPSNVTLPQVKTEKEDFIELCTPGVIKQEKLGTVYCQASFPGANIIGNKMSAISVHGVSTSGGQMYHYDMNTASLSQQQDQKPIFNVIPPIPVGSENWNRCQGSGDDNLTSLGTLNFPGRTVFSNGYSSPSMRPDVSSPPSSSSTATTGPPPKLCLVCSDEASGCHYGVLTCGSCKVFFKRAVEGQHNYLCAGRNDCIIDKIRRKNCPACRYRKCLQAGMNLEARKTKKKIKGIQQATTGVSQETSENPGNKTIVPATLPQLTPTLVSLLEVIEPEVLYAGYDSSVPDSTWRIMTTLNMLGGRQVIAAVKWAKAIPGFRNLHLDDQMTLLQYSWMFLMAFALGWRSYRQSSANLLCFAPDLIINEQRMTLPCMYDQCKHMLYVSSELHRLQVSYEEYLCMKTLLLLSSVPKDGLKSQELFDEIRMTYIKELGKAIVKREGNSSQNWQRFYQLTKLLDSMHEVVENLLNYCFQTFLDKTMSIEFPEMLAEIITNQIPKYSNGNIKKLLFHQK

Turning to `c1ccc2c(c1)nnn2CN1CCOCC1`, the Potency in experiment [1] was greater than 11.4 µM; in [6], greater than 46 µM; in experiment [7] it was greater than 9.22 µM. Besides, the activity change, negative = inhibition was 1.95% in experiment [2] and -0.506% in experiment [4]. In addition, the Potency result in experiment [3], in experiment [8], in experiment [9] and in experiment [10] was “inactive” throughout. Further, in experiment [5], the activity, negative = inhibition was -18.4%.

For the compound `O=C(O)CCCc1ccc2ccc3ccccc3c2c1`, the Potency in experiment [1] is greater than 11.4 µM; in experiment [3], 2 µM (active); in experiment [6], greater than 46 µM; in experiment [7], greater than 9.22 µM. In addition, the activity change, negative = inhibition was -11.1% in experiment [2] and -6.89% in experiment [4]. Further, the activity, negative = inhibition in [5] was -2.84%. In addition, the Potency result in experiment [8], in experiment [9], in experiment [10] and in experiment [11] was “inactive” throughout.

As for `Cn1c(=O)c2[nH]c(CCCCc3nc4ccccc4[nH]3)nc2n(C)c1=O`, the Potency in experiment [1] was greater than 11.4 µM; in [6], greater than 46 µM; in [7], greater than 9.22 µM. Further, the values for the activity change, negative = inhibition in [2] and in experiment [4] were -12.7% and 25%, respectively. Besides, the Potency result in [3], in [8], in [9], in experiment [10] and in [11] was “inactive” each time. The activity, negative = inhibition in experiment [5] was 5.57%.

On to `c1ccc(C(CCN2CC3CCC(CC3)C2)c2ccccc2)cc1`, for which the Potency in [1] is greater than 11.4 µM; in experiment [6] it was greater than 46 µM; in experiment [7] it was greater than 9.22 µM; in experiment [10] it was 0.794 µM (active). In addition, the results for the activity change, negative = inhibition in experiment [2] and in experiment [4] were 2.88% and -81.8% (active), respectively. The Potency entry in [3], in experiment [8] and in experiment [9] was “inactive” throughout. Besides, the activity, negative = inhibition in experiment [5] was 0.0517%.

`Cc1ccc([C@@H](O)c2cnc(C)n2Cc2ccccc2)cc1`: the Potency is greater than 11.4 µM in experiment [1]; greater than 46 µM in [6]; greater than 9.22 µM in experiment [7]; 0.631 µM (active) in experiment [10]; 1.26 µM (active) in [11]. For the same compound, the activity change, negative = inhibition is -7.71% in [2] and -10.9% in experiment [4]. In addition, the Potency result in experiment [3], in experiment [8] and in experiment [9] was “inactive” throughout. In addition, the activity, negative = inhibition in [5] is -4.84%.

On to `Nc1ccc(S(=O)(=O)NCCS(=O)(=O)O)cc1`, for which the Potency in experiment [1] is greater than 11.4 µM; in experiment [6] it was greater than 46 µM; in experiment [7] it was greater than 9.22 µM. The activity change, negative = inhibition is -2.08% in [2], -3.1% [at 2.29 µM] in experiment [3] and 6.94% in experiment [4]. For the same compound, the activity, negative = inhibition in [5] is -3.3%. Further, the Potency result in experiment [8], in experiment [9] and in experiment [10] was “inactive” in each case. Besides, the activation in experiment [12] is -1.31%.

As for `Cc1ccc(N(Cc2ccccc2)Cc2ccccc2)cc1`, the Potency is greater than 11.4 µM in [1], greater than 46 µM in experiment [6], greater than 9.22 µM in experiment [7] and 2 µM (active) in experiment [11]. Besides, the activity change, negative = inhibition is 4.21% in [2], -24.2% [at 2.29 µM] in [3] and -17.4% in experiment [4]. The activity, negative = inhibition in experiment [5] was 3.16%. Further, the Potency result in experiment [8] and in [9] was “inactive” in each case.

Take `C[N+](C)(N)CCC[N+](C)(C)N`: the Potency in experiment [1] is greater than 11.4 µM; in [6], greater than 46 µM; in experiment [7], greater than 9.22 µM. In addition, the activity change, negative = inhibition in experiment [2] was 6.06%; in experiment [4] it was 24.5%. Also, the Potency result in experiment [3], in experiment [8], in experiment [9], in [10] and in experiment [11] was “inactive” in each case. Moreover, the activity, negative = inhibition in experiment [5] is 8.44%.

As to `Cn1c(=O)c2c(nc(N/N=C\c3ccccc3C(=O)O)n2C)n(C)c1=O`, the Potency was greater than 11.4 µM in experiment [1], greater than 46 µM in experiment [6] and greater than 9.22 µM in experiment [7]. The activity change, negative = inhibition is -10.8% in [2] and 5.57% in [4]. In addition, the Potency entry in [3], in [8], in [9] and in [11] was “inactive” in each case. In addition, the activity, negative = inhibition in experiment [5] was 3.2%.

For the compound `NC(=O)c1csc(-c2ccc(CO)o2)n1`, the results for the Potency in experiment [1], in experiment [6] and in experiment [7] were greater than 11.4 µM, greater than 46 µM and greater than 9.22 µM, respectively. Further, the activity change, negative = inhibition is -2.81% in [2] and 10.7% in experiment [4]. Further, the Potency result in [3], in [8], in experiment [9] and in [11] was “inactive” throughout. The activity, negative = inhibition in experiment [5] was 13.2%.

Consider `O=C(O)c1ccc(S(=O)(=O)N=Nc2c(O)[nH]c3ccccc23)cc1`, for which the Potency was greater than 11.4 µM in experiment [1], greater than 46 µM in [6] and greater than 9.22 µM in experiment [7]. Also, the activity change, negative = inhibition in [2] was -0.32%; in experiment [4], 4.27%. Further, the Potency result in [3], in experiment [8], in experiment [9] and in experiment [11] was “inactive” each time. For the same compound, in experiment [5], the activity, negative = inhibition is 21.1%.

As for `CC(C)CNc1nc(N)[nH]c(=O)c1NC=O`, the Potency in [1] was greater than 11.4 µM; in experiment [6], greater than 46 µM; in [7] it was greater than 9.22 µM. For the same compound, the activity change, negative = inhibition is 9% in experiment [2] and -1.94% in experiment [4]. Further, the Potency entry in experiment [3], in [8], in experiment [9] and in experiment [11] was “inactive” in each case. In addition, in [5], the activity, negative = inhibition was 7.03%.

Consider `C=CC[C@@H](C(=O)O)c1ccccc1`, for which the figures for the Potency in experiment [1], in [6] and in experiment [7] were greater than 11.4 µM, greater than 46 µM and greater than 9.22 µM, respectively. In addition, the activity change, negative = inhibition was 2.31% in experiment [2] and 9.16% in experiment [4]. The Potency entry in experiment [3], in [8], in experiment [9] and in experiment [11] was “inactive” in each case. In experiment [5], the activity, negative = inhibition is 8.67%.

For `Nc1ccc2[nH]cc(CCC(=O)O)c2c1`, the values for the Potency in [1], in experiment [6] and in [7] were greater than 11.4 µM, greater than 46 µM and greater than 9.22 µM, respectively. Moreover, the activity change, negative = inhibition in [2] was 4.94%; in [4], 4.67%. For the same compound, the Potency entry in experiment [3], in experiment [8], in experiment [9] and in experiment [11] was “inactive” throughout. Moreover, the activity, negative = inhibition in [5] is 6.65%.

With `O=C(N[C@@]1(C(=O)O)C[C@@H]1c1ccccc1)c1ccccc1`, the values for the Potency in experiment [1], in [6] and in experiment [7] were greater than 11.4 µM, greater than 46 µM and greater than 9.22 µM, respectively. The values for the activity change, negative = inhibition in experiment [2] and in experiment [4] were 7.86% and 18.8%, respectively. Moreover, the Potency result in experiment [3], in experiment [8], in experiment [9] and in experiment [11] was “inactive” each time. In addition, the activity, negative = inhibition in [5] was 10.3%.
